39 molecules from PubChem BioAssay (NCATS) can be followed below.

Where “and” joins values, the source holds several entries; their conditions need not be identical. Identical values can stand only once. Results filed as inconclusive are left out. Where a structure was tested more than once in an assay, its records may differ in their call. Unmarked numbers belong to inactive results. Calls of active or inactive are those of the source. Calls follow the shape of the dose curve; as a rule, active = well fitted activation curve with a large enough effect; inconclusive = small, poorly fitted or top-dose-only effect; inactive = no such curve, though single readings can be large or run the other way. Square brackets hold non-standard residues; d marks the D form. Peptide text beside a SMILES is read from it. * marks the point of attachment. ξ: configuration not given here. ξLac(3-iPr) = CC(C)CC(O)C(=O)O; NMeV = CN[CH](C(=O)O)C(C)C; Hexanoyl = CCCCCC(=O)*; βAla = NCCC(=O)O
Potency is read from the fitted curve at half-maximal effect.

Chain of Cellular tumor antigen p53 (Homo sapiens) (P04637 whole entry, looked up): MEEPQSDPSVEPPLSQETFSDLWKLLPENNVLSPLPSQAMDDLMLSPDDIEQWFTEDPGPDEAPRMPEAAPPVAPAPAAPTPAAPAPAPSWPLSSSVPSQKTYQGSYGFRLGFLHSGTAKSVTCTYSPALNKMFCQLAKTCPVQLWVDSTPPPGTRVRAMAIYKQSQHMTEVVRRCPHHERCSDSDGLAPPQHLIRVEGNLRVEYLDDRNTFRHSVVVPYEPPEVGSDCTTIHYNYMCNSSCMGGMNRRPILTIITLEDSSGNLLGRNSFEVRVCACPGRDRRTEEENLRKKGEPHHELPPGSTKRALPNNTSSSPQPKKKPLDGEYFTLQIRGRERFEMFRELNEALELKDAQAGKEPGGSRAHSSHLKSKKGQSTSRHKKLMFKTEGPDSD

In the assay the target is Cellular tumor antigen p53 (Homo sapiens) (UniProt P04637). The assay can be described thus: Primary qHTS for small molecule compounds that upregulate eGFP-tagged delta133p53alpha (in N-terminal) cells. (AID 2060322). Also: nearly all actives have a fitted effect of over 75% in size.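 As to activation: cells pre-induced with doxycycline then dosed without doxycycline; series mostly up to about 56 µM; 0% = DMSO vehicle and 100% = reference activator.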 To be noted: NCI-H358 eGFP-delta133p53alpha fluorescence, 24 h; activation: stronger effect = higher value. The text has this:
Assay Development and Screening Technology
National Center for Advancing Translational Sciences (NCATS),
National Institute of Health (NIH), Rockville, Maryland
Cellular senescence (CS) is one of the hallmarks of aging and age-related diseases. Senescent cells are characterized by an irreversible growth arrest, an increase in senescence-associated beta-galactosidase (SA-beta-gal) activity and p16INK4a expression, an activation of the DNA damage response pathways, and the emergence of a senescence-associated secretory phenotype (SASP).
Delta133p53alpha, a human/primate-specific p53 protein isoform, delays or inhibits the induction of CS and SASP in various types of human cells, including progeria-derived fibroblasts, primary normal astrocytes, and CD8+ T lymphocytes. Induction of delta133p53alpha with small molecule compounds may provide therapeutic opportunities for inhibition of senescence/SASP-associated pathologies in progeria syndromes, astrocyte-mediated neuroprotection in neurodegenerative diseases, and possibly prevention and treatment of a wider range of senescence- and aging-associated diseases.
Here we report the development and validation of a cell-based quantitative high throughput screening (qHTS) assay in 1,536-well format. This qHTS assay uses the NCI-H358 cell line with doxycycline-inducible expression of enhanced green fluorescent protein (eGFP)-tagged delta133p53alpha, which allows efficient and highly quantitative measurement of the protein levels.
PROTOCOL TABLE (as described by Inglese J, Shamu CE and Guy RK. 2007)
SEQUENCE No. (e.g., 1, 2, 3, etc.); […] (e.g., Cells, Incubation, Reagent, etc.); VALUE; DESCRIPTION.
1; Cells; 4uL; 800 doxycycline treated cells / well in doxycycline-free media, 1536-well black, clear-bottom low base Aurora microplates.
2; Compounds; 23 nL; Kalypsis pin tool (Wako) equipped with 1536-well pin heads, 5-azacytidine positive control.
3; Incubation; 24 hr; 37C, 5% CO2; 95% relative humidity.
4; Aspiration; 1x; BioTek EL406 washer dispenser (Agilent).
5; Fixing; 3.5% paraformaldehyde, BioTek EL406 washer dispenser (Agilent).
6; Washing; 1x PBS; BioTek EL406 washer dispenser (Agilent).
7; Nuclei staining; 1:1000 dilution of Hoechst 33342 (Thermofisher), BioTek EL406 washer dispenser (Agilent).
8; Incubation; 20 min; in the dark at room temperature.
9; Washing; 2x, 1x PBS (ThermoFisher), BioTek EL406 washer dispenser (Agilent).
10; Reagent; 10 uL; 1x PBS per well, sealed with clear adhesive tape.
NOTES (numbers refer to sequence numbers above).
1. NCI-H358 cells expressing eGFP-tagged delta133p53alpha were grown in T75 culture flasks and treated with doxycycline for 24h, at 10 ng/ml for eGFP-D133p53a cells (N-terminal cell) and 100 ng/ml for D133p53a-eGFP cells (C-terminal cells). Cells were trypsinized, counted using a Counted 3 Automated Cell Counter (Thermo Fisher), and diluted to a concentration of 200,000 cells/ml. A Multidrop Combi Reagent Dispenser (ThermoFisher) was used to dispense 800 cells/well in […] of doxycycline-free media, into 1536-well black/clear bottom low base plates (AuroraMicroplates).
2. After plating cells, 23 nl of compound library, DMSO vehicle control or positive control (5-azacytidine) were transferred by Pin Tool (Wako). The plate map layout was the same for each plate: (column 1) non-doxycycline treated cells + DMSO vehicle control; (column 2) doxycycline treated cells + DMSO vehicle control baseline; (column 3) doxycycline treated cells + positive control 57.5 uM final concentration 5-azacytidine; (column 4) doxycycline treated cells + serial dilution of 5-azacytidine, 16-point 1:2 titration spanning 1.8 nM to […] final concentration; (columns 5-48) doxycycline treated cells + titration of library compounds.
3. Cells were incubated at 37 °C, 5 % CO2, 95% RH with breathable metal lid for 24h.
4-10. […] After two washes, 10 ul of 1X PBS (Thermo Fisher) was dispensed to each well. Clear adhesive plate seals (VWR) were applied and plates stored at 4 °C.
11. […]
Background: Quantitative high-throughput screening tests each substance at several concentrations.
In the case of `CCCCCC(=O)N1CCC[C@H]1C(=O)N[C@@H](Cc1ccc(O)cc1)C(=O)OC` (Hexanoyl-Pro-Tyr-OMe), the activation is -3.57%.
Turning to `Cc1c(-c2ccnn2C)cc(C(=O)NCc2ccc(S(C)(=O)=O)cn2)c(=O)n1-c1cccc(C(F)(F)F)c1`, the activation is -2.86% and -5.25%.
As to `CC1(C)CC(NC(=O)C(=O)Nc2ccc(Br)cc2)CC(C)(C)N1`, the Potency was 13.5 µM (active).
For `CN(C)CCc1c[nH]c2ccc(C[C@H]3COC(=O)N3)cc12`, the activation is -0.837% and -21.4% and -11.5%.
With `COc1cc(C)c(C(=O)NC2C(C)OC(OC3CCC(C)C4C3C=C(C)C3/C(C)=C\CC/C(C)=C/C5(C)C=C(C(=O)O)C(C)CC56OC(=O)/C(=C(\O)C34C)C6=O)C(O)C2(C)O)c(O)c1` (stereo not given), the activation was 3.82%.
For `CCCCc1ncc(/C=C(\Cc2cccs2)C(=O)O)n1Cc1ccc(C(=O)O)cc1`, the activation was -19.8% and -8.36% and -2.86%.
Still for that read-out and setting: as for `CC(C)CC1OC(=O)C2CCCN2C(=O)CCNC(=O)C(Cc2ccccc2)NC(=O)C(C(C)C)N(C)C(=O)C(C(C)C)N(C)C1=O` (stereo not given) (cyclo([ξLac(3-iPr)][NMeV][NMeV]F[βAla]P); configuration not given here), the figure is -23.7%; as for `O=C(CCN1CCN(C(=O)OCc2cc(Cl)cc(Cl)c2)CC1)c1ccc2[nH]c(=O)oc2c1`, 10.1%; as for `CCC1C(=O)OC23C=C[C@@H]4C(C(=O)O)=CO[C@H](O[C@@H]12)[C@@H]43` (stereo not given in full), 7.63%.
On the same count and under the same terms, the same measure for `NC(=O)c1cccc2[nH]c(-c3ccc(C4CCCN4)cc3F)nc12` (stereo not given): 0%; for `C[C@@H](O)[C@H]1C(=O)N2C(C(=O)O)=C(SCCN=CN)C[C@H]12`: -25.9% and 4.11%.
As for `CCc1cc2c(cc1N1CCC(N3CCOCC3)CC1)C(C)(C)c1[nH]c3cc(C#N)ccc3c1C2=O`, the activation was 46.2%.
The same measure, in the same setting: as for `CCOC(=O)C1=C(C)NC(C)=C(C(=O)OCC)C1c1c(F)c(F)c(F)c(F)c1F`, the figure is 26.5%; as for `Clc1cccc(Cl)c1NC1=NCCN1`, -3.23% and -7.34% and -13.7%.
Take `CS(=O)c1ccc(-c2nc(-c3ccc(F)cc3)c(-c3ccncc3)[nH]2)cc1` (stereo not given): the Potency is 49.8 µM (active) and the activation was -3.57%.
`NC1Nc2ccccc2C1(N)CC1NC(=O)C(Cc2ccccc2)NC(=O)C(Cc2ccccc2)NC1=O` (stereo not given): the activation is -3.05%.
Take `Cc1cc2c(cc1Cl)N(C(=O)Nc1ccc(Oc3cccnc3C)nc1)CC2`: the activation was -71.3%.
On the same count and under the same terms, the same measure for `COc1ccccc1OCC(O)COC(N)=O` (stereo not given): -36.8% and 17.3%.
Same read-out and setting: as for `CCOc1cc(C(=O)Nc2ccc(Cl)c(-c3nc4ccccc4[nH]3)c2)cc(OCC)c1OCC`, the figure is 1.25% and 5.73%; as for `Cc1ccccc1N1CCN(CCc2nnc3n2CCCC3)CC1`, -10.7%.
Same read-out and setting: as for `C=C1CCC2C(C)(C(=O)O)CC(O)CC2(C)C1CC/C(C)=C/C(=O)O` (stereo not given), the figure is -9.92%; as for `CC(C)(Sc1cc(C(C)(C)C)c(O)c(C(C)(C)C)c1)Sc1cc(C(C)(C)C)c(O)c(C(C)(C)C)c1`, 5.08% and 14.9%.
In the case of `COc1cc(/C=C/c2cc(O)cc(O[C@@H]3O[C@H](CO)[C@@H](O)[C@H](O)[C@H]3O)c2)ccc1O`, the activation is 7.63%.
Still for that read-out and setting: the same measure for `CCOC(=O)C(C)(C)Oc1ccc(Cl)cc1`: 14.3% and -37.9% and -27.7%; for `CC(C)NC[C@H](O)COc1cccc2[nH]ccc12`: 15.4%; for `COc1cccc2c1CCCC2CCCN1CCN(C2CCCCC2)CC1` (stereo not given): 0.872%.
Still for that read-out and setting: as for `CCC(=O)N[C@@H]1Cc2ccccc2[C@H](c2ccccc2)C1`, the figure is -0.333%; as for `CC(C)C[C@H](NC(=O)C1OC1C(=O)O)C(=O)NCCCCN=C(N)N` (stereo not given in full), -1.96%; as for `CC(C)c1noc(C2CCN(c3ncnc(Nc4ccc(S(C)(=O)=O)cc4F)c3[N+](=O)[O-])CC2)n1`, 21%.
`Cc1ccc(NC(=O)c2ccc(CN3CCN(C)CC3)cc2)cc1Nc1nc(-c2cccnc2)cs1`: the activation was 4.59%.
Same read-out and setting: the same measure for `CC(=O)O[C@H]1C[C@@H]2CC[C@@H]3[C@H](CC[C@@]4(C)[C@H]3C[C@H]([N+]3(C)CCCCC3)[C@@H]4OC(C)=O)[C@@]2(C)C[C@@H]1N1CCCCC1`: 9.6%; for `NCCS(=O)O`: -4.42%.
On the same count and under the same terms, as for `O=C(/C=C/c1ccc(O)cc1)OC[C@]12O[C@H]1[C@@H](O)[C@@H]1C=CO[C@@H](O[C@@H]3O[C@H](CO)[C@@H](O)[C@H](O)[C@H]3O)[C@@H]12`, the figure is 18.3%; as for `CC1=C2CC(=O)C(C)CC/C=C(\C)CC2(O)OC1=O` (stereo not given), -1.53%; as for `O=C(O)[C@H](CC(=O)N1C[C@@H]2CCCC[C@H]2C1)Cc1ccccc1`, -15.3%.
Still for that read-out and setting: the same measure for `O=C(O)/C=C/c1cc2c(cc1O[C@@H]1O[C@H](CO)[C@@H](O)[C@H](O)[C@H]1O)OCO2`: 9.92%; for `CC(C)(Oc1ccc(Cl)cc1)C(=O)OCCCOC(=O)C(C)(C)Oc1ccc(Cl)cc1`: -6.69%.
With `C[C@@H]1O[C@@H](OC2C(O[C@H]3[C@H](O[C@H]4CC[C@@]5(C)C(CC[C@]6(C)C5CC=C5C7CC(C)(C)CC(O)[C@]7(C)CC[C@]56C)C4(C)C)O[C@H](C(=O)O)[C@@H](O)[C@@H]3O)OC(CO)C(O)C2O)[C@H](O)[C@H](O)[C@H]1O` (stereo not given in full), the activation is -6.11%.
Still for that read-out and setting: as for `COc1cc2c(cc1OC)CN(C(=O)[C@H](C)N[C@@H](CCc1ccccc1)C(=O)O)[C@H](C(=O)O)C2`, the figure is -10.7%.
